Measurements taken from PubChem BioAssay AID1159580 (chemical genetic matrix, 2015).
Among all 5,500 compounds or so, about 2,000 (36%) were called active. Another 18% or so got no clear call; they are omitted. Rule as the data show it: active = normalized growth mostly below about 0.91 (no sharp cut-off); inconclusive = no clear call, values can overlap the other calls; inactive = mostly above about 0.92. The list shows a part of the results.

Test: chemical genetic growth profiling, strain panel (AID 1159580);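 also: tested at 20 µM; growth read once vehicle control cultures reached saturation at 30 °C; 1 = growth at the plate median or of vehicle wells; lower values mean less growth of the strain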
Details: growth OD

Measured: normalized growth

CCCC(=O)O[C@]1(C(=O)CO)CCC2[C@@H]3CCC4=CC(=O)CC[C@]4(C)C3[C@@H](O)C[C@@]21C (stereo not given in full)
inactive: S. cerevisiae deletion strains, locus YJR066W, strain TOR1, hits give low values 0.99 | S. cerevisiae deletion strains, locus YKL009W, strain mrt4, hits give low values 0.958 | S. cerevisiae deletion strains, locus YKL068W, hits give low values 1.02 | S. cerevisiae deletion strains, locus YKL085W, strain MDH1 (second series), hits give low values 1.01 | S. cerevisiae deletion strains, locus YKL085W, strain MDH1, hits give low values 1.01 | S. cerevisiae deletion strains, locus YKL160W, strain elf1, hits give low values 1.01 | S. cerevisiae deletion strains, locus YKL190W, strain CNB1, hits give low values 1 | S. cerevisiae deletion strains, locus YKR001C, strain vps1, hits give low values 0.982 | S. cerevisiae deletion strains, locus YKR026C, strain gcn3, hits give low values 1.01 | S. cerevisiae deletion strains, locus YKR091W, strain srl3, hits give low values 1 | S. cerevisiae deletion strains, locus YLL001W, strain dnm1, hits give low values 1.01 | S. cerevisiae deletion strains, locus YLL026W, hits give low values 1 | S. cerevisiae deletion strains, locus YLL041C, strain sdh2, hits give low values 1 | S. cerevisiae deletion strains, locus YLR027C, strain aat2, hits give low values 1 | S. cerevisiae deletion strains, locus YLR039C, strain RIC1, hits give low values 0.988 | S. cerevisiae deletion strains, locus YLR058C, strain SHM2, hits give low values 1.01 | S. cerevisiae deletion strains, locus YLR102C, strain apc9, hits give low values 0.985 | S. cerevisiae deletion strains, locus YLR113W, strain HOG1, hits give low values 1.07 | S. cerevisiae deletion strains, locus YLR221C, strain rsa3, hits give low values 1.01 | S. cerevisiae deletion strains, locus YLR258W, strain gsy2, hits give low values 1.01 | S. cerevisiae deletion strains, locus YLR262C, strain YPT6 (second series), hits give low values 1.01 | S. cerevisiae deletion strains, locus YLR262C, strain YPT6, hits give low values 1.01 | S. cerevisiae deletion strains, locus YLR268W, strain sec22, hits give low values 0.988 | S. cerevisiae deletion strains, locus YLR320W, strain mms22, hits give low values 1.02 | S. cerevisiae deletion strains, locus YLR330W, strain CHS5, hits give low values 1.01 | S. cerevisiae deletion strains, locus YLR342W, strain FKS1 (second series), hits give low values 0.996 | S. cerevisiae deletion strains, locus YLR342W, strain FKS1, hits give low values 1.02 | S. cerevisiae deletion strains, locus YLR357W, strain rsc2, hits give low values 1 | S. cerevisiae deletion strains, locus YLR370C, strain arc18, hits give low values 1.01 | S. cerevisiae deletion strains, locus YLR371W, strain rom2, hits give low values 0.996 | S. cerevisiae deletion strains, locus YLR384C, strain iki3, hits give low values 1.01 | S. cerevisiae deletion strains, locus YLR418C, strain cdc73, hits give low values 0.934 | S. cerevisiae deletion strains, locus YML016C, strain PPZ1, hits give low values 1.01 | S. cerevisiae deletion strains, locus YML032C, strain rad52, hits give low values 0.948 | S. cerevisiae deletion strains, locus YML120C, strain ndi1, hits give low values 0.992 | S. cerevisiae deletion strains, locus YML124C, strain tub3, hits give low values 0.996 | S. cerevisiae deletion strains, locus YMR058W, strain fet3, hits give low values 1.01 | S. cerevisiae deletion strains, locus YMR078C, strain ctf18, hits give low values 0.984 | S. cerevisiae deletion strains, locus YMR125W, strain sto1, hits give low values 1.02 | S. cerevisiae deletion strains, locus YMR129W, hits give low values 1.01 | S. cerevisiae deletion strains, locus YMR205C, strain PFK2, hits give low values 1.02 | S. cerevisiae deletion strains, locus YMR223W, strain ubp8, hits give low values 0.951 | S. cerevisiae deletion strains, locus YMR231W, strain pep5, hits give low values 1.01 | S. cerevisiae deletion strains, locus YMR263W, strain SAP30, hits give low values 1.01 | S. cerevisiae deletion strains, locus YMR307W, strain GAS1, hits give low values 0.999 | S. cerevisiae deletion strains, locus YNL067W, strain RPL9B, hits give low values 1.01 | S. cerevisiae deletion strains, locus YNL071W, strain lat1, hits give low values 1 | S. cerevisiae deletion strains, locus YNL128W, strain TEP1, hits give low values 0.994 | S. cerevisiae deletion strains, locus YNL153C, strain GIM3, hits give low values 1.02 | S. cerevisiae deletion strains, locus YNL183C, strain NPR1, hits give low values 0.995 | S. cerevisiae deletion strains, locus YNL209W, strain ssb2, hits give low values 1 | S. cerevisiae deletion strains, locus YNL233W, strain BNI4, hits give low values 1.02 | S. cerevisiae deletion strains, locus YNL248C, strain rpa49, hits give low values 1.02 | S. cerevisiae deletion strains, locus YNL250W, strain rad50, hits give low values 0.983 | S. cerevisiae deletion strains, locus YNL271C, strain bni1, hits give low values 0.992 | S. cerevisiae deletion strains, locus YNL298W, strain CLA4, hits give low values 0.972 | S. cerevisiae deletion strains, locus YNL307C, strain MCK1, hits give low values 0.982 | S. cerevisiae deletion strains, locus YNL322C, strain KRE1 (second series), hits give low values 1.01 | S. cerevisiae deletion strains, locus YNR049C, strain mso1, hits give low values 1.01 | S. cerevisiae deletion strains, locus YNR052C, strain pop2, hits give low values 0.975 | S. cerevisiae deletion strains, locus YOL006C, strain TOP1, hits give low values 1.06 | S. cerevisiae deletion strains, locus YOL012C, strain htz1 1.05 | S. cerevisiae deletion strains, locus YOL147C, strain pex11, hits give low values 0.982 | S. cerevisiae deletion strains, locus YOR001W, strain rrp6, hits give low values 1.02 | S. cerevisiae deletion strains, locus YOR061W, strain CKA2, hits give low values 1.01 | S. cerevisiae deletion strains, locus YOR069W, strain VPS5, hits give low values 1 | S. cerevisiae deletion strains, locus YOR070C, strain gyp1, hits give low values 1 | S. cerevisiae deletion strains, locus YOR080W, strain dia2, hits give low values 0.997 | S. cerevisiae deletion strains, locus YOR083W, strain WHI5, hits give low values 1 | S. cerevisiae deletion strains, locus YOR106W, strain vam3, hits give low values 1 | S. cerevisiae deletion strains, locus YOR136W, strain idh2, hits give low values 0.983 | S. cerevisiae deletion strains, locus YOR144C, strain elg1, hits give low values 0.977 | S. cerevisiae deletion strains, locus YOR184W, strain ser1, hits give low values 0.963 | S. cerevisiae deletion strains, locus YOR231W, strain MKK1, hits give low values 1.09 | S. cerevisiae deletion strains, locus YOR265W, strain rbl2, hits give low values 1 | S. cerevisiae deletion strains, locus YOR270C, strain vph1, hits give low values 1.01 | S. cerevisiae deletion strains, locus YOR290C, strain snf2, hits give low values 1 | S. cerevisiae deletion strains, locus YOR316C, strain cot1, hits give low values 0.994 | S. cerevisiae deletion strains, locus YPL051W, strain arl3, hits give low values 1 | S. cerevisiae deletion strains, locus YPL055C, strain LGE1, hits give low values 1.04 | S. cerevisiae deletion strains, locus YPL078C, strain atp4, hits give low values 1.01 | S. cerevisiae deletion strains, locus YPL106C, strain sse1, hits give low values 1.02 | S. cerevisiae deletion strains, locus YPL240C, strain hsp82, hits give low values 1 | S. cerevisiae deletion strains, locus YPL256C, strain CLN2, hits give low values 1.05 | S. cerevisiae deletion strains, locus YPR119W, strain clb2, hits give low values 0.993 | S. cerevisiae deletion strains, locus YPR141C, strain kar3, hits give low values 1.01 | S. cerevisiae deletion strains, locus YPR163C, strain tif3, hits give low values 1.01 | S. cerevisiae deletion strains, locus YPR167C, strain met16, hits give low values 0.99 | S. cerevisiae deletion strains, strain wtn01, hits give low values 0.961 | S. cerevisiae strains, strain wild type, hits give low values 1.01
